This passage reports Potency and outcome results from PubChem BioAssay (Tox21).

Where “and” joins values, the source holds several entries; their conditions need not be identical. Equal entries are not always repeated. Calls of active or inactive are those of the source. Unless noted, calls come from the whole dose curve; as a rule, active = well fitted curve in the direction sought with a large enough effect in the repeat runs; inconclusive = weak or mixed curves; inactive = no such curve, though single readings can be large; an effect the other way counts as inactive or inconclusive.

Experiment [1] in a line: qHTS assay for small molecule disruptors of the mitochondrial membrane potential (AID 720635). Note: potency is the fitted concentration of half-maximal effect. The gist of the method:
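HepG2 cells exposed to compound 1 hr at 37C, then Mito-MPS dye 30 min. Ratio read of aggregate (540/590 nm) versus monomer (490/535 nm) fluorescence.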
On the technique in general: qHTS replaces the single test concentration by a dilution series.

A short description of experiment [2]: qHTS assay to test for compound auto fluorescence at 590 nm (red) in HEK293 cells (AID 720679). In outline:
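Using HEK293 cells at 2,000 per well, the screen added 23 nL of each compound after cell attachment and incubated overnight (37C, 5% CO2). The plate reader then captured red-label fluorescence, Ex/Em 540/590nm.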

The nature of experiment [3]: qHTS assay to test for compound auto fluorescence at 535 nm (green) in HEK293 cells (AID 720680).
Experiment [4] is described as follows: qHTS assay to identify small molecule antagonists of the thyroid receptor (TR) signaling pathway - cell viability counter screen (AID 743064). Note: nearly all actives have a fitted effect of over 50% in size. Note: potency is the fitted concentration of half-maximal effect. The gist of the method:
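CellTiter-Fluor readout, 30 min at 37 °C/5% CO2, following 23.5 h incubation of GH3.TRE-Luc cells with test compound and 1 nM T3 (final).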

Experiment [5] is described as follows: qHTS assay to identify small molecule antagonists of the thyroid receptor (TR) signaling pathway (AID 743065). Note: nearly all actives have a fitted effect of over 55% in size. Note: potency is the fitted concentration of half-maximal effect. In outline: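 GH3.TRE-Luc rat pituitary cells (two TREs driving luciferase) were dosed with compound, then stimulated with 1 nM T3 (final) for 23.5 h at 37 C. ONE-Glo luminescence was the read-out, with CellTiter-Fluor fluorescence as the cytotoxicity counter-screen.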

Experiment [6] is described as follows: qHTS assay for small molecule activators of the heat shock response signaling pathway (AID 743210; active = well fitted activation curve with a large enough effect in the signal ratio in the repeat runs, with a control signal flat, not every such curve was filed as active; inconclusive = weak or mixed curves; the % refers to the signal ratio;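 note: HeLa cells with beta-lactamase reporter driven by heat shock elements; series mostly up to about 63 µM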). The gist of the method:
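Quantitative high-throughput format using an engineered HeLa line in which heat shock response elements drive beta-lactamase; after 5 h with compound, cells received a B/G FRET substrate and fluorescence was read.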

Experiment [7] in a line: qHTS assay to identify small molecule agonists of the peroxisome proliferator-activated receptor delta (PPARd) signaling pathway - cell viability counter screen (AID 743211). Note: nearly all actives have a fitted effect of over 55% in size. Note: potency is the fitted concentration of half-maximal effect. The gist of the method:
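In the same wells used for beta-lactamase reporter measurement, cytotoxicity is scored by CellTiter-Glo. HEK293H PPARd-bla cells receive compound for 17 h at 37C following a 5 h settling period.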

Experiment [8] concerns the target Peroxisome proliferator-activated receptor delta (Homo sapiens) (UniProt Q03181). The experiment can be described thus: qHTS assay to identify small molecule antagonists of the peroxisome proliferator-activated receptor delta (PPARd) signaling pathway (AID 743215; active = well fitted inhibition curve with a large enough effect in the signal ratio in the repeat runs, not every such curve was filed as active; inconclusive = weak or mixed curves, or effect the other way; inactive = no such curve, though single readings can be large or run the other way; the % refers to the signal ratio;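 note: cells stimulated with agonist L165041 at 300 nM final during compound exposure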; note: potency is the fitted concentration of half-maximal effect). The gist of the method:
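Read-out is beta-lactamase FRET fluorescence, measured 2 h after substrate addition at room temperature. Beforehand, UAS-bla HEK293H cells carrying the PPARd reporter were exposed to compounds with L165041 at 300 nM final for 17 h at 37 C.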

The target of experiment [9] is Estrogen receptor beta (Homo sapiens) (UniProt Q92731). The experiment can be described thus: qHTS assay to identify small molecule antagonists of the estrogen receptor beta (ER-beta) signaling pathway (AID 1259378; active = well fitted inhibition curve with a large enough effect in the signal ratio in the repeat runs, not every such curve was filed as active; inconclusive = weak or mixed curves, or effect the other way; inactive = no such curve, though single readings can be large or run the other way; the % refers to the signal ratio; note: potency is the fitted concentration of half-maximal effect). In outline: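 ER-beta-UAS-bla HEK293T cells in 2% charcoal-stripped FBS medium treated with compound plus 1nM final 17-beta-estradiol for 16 hr at 37C. Beta-lactamase reporter read by FRET substrate fluorescence after 2 hours at room temperature.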
Chain of Estrogen receptor beta (Homo sapiens) (Q92731 whole entry, looked up): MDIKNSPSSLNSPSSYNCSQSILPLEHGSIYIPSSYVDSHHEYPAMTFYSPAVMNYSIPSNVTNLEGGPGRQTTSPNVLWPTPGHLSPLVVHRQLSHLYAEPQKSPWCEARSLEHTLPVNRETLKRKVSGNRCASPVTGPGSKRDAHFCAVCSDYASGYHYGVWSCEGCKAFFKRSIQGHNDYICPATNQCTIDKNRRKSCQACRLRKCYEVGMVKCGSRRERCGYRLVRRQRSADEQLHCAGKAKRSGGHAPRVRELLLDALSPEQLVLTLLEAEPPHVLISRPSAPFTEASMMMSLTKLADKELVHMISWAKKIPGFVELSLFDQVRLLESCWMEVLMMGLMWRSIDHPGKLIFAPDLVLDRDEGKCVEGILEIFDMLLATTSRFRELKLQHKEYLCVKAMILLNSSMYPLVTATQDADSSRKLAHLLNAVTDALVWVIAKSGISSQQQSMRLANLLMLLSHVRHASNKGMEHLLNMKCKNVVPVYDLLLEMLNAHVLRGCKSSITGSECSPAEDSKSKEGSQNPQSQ

Experiment [10] deals with Progesterone receptor (Homo sapiens) (UniProt P06401). Put plainly: qHTS assay to identify small molecule antagonists of the progesterone receptor (PR) signaling pathway (AID 1346795; active = well fitted inhibition curve with a large enough effect in the signal ratio in the repeat runs, not every such curve was filed as active; inconclusive = weak or mixed curves; the % refers to the signal ratio; note: potency is the fitted concentration of half-maximal effect). In outline: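 Stimulus R5020 at 1 nM final; cells HEK293T PR-UAS-bla; medium with 2% charcoal-stripped FBS; compound exposure 16 hr at 37C, 5% CO2; detection by FRET beta-lactamase substrate, 2 hr, room temperature.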
Chain of Progesterone receptor (Homo sapiens) (P06401 whole entry, looked up): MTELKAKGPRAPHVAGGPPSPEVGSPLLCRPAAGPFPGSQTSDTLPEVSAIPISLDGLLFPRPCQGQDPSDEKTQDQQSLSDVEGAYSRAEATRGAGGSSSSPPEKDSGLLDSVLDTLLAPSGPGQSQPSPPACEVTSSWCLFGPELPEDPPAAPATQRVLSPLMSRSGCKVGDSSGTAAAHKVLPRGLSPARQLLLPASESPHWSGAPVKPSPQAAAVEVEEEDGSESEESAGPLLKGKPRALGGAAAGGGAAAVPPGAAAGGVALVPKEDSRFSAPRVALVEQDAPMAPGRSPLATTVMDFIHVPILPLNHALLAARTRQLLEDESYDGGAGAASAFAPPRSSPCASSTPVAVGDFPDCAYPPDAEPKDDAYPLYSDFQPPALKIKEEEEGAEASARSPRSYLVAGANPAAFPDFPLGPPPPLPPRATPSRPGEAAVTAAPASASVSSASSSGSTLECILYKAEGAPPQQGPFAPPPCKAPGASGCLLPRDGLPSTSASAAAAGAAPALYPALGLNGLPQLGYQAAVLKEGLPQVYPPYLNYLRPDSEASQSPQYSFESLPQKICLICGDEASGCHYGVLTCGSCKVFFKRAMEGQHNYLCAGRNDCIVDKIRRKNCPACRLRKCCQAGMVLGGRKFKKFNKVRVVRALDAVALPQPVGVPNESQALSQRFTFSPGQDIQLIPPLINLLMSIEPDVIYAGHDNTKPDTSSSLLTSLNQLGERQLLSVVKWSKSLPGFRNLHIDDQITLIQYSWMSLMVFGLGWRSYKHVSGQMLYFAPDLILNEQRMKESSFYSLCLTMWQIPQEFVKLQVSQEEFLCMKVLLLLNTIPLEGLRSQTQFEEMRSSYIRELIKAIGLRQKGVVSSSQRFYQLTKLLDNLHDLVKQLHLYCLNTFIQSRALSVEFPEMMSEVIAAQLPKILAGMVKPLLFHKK

A short description of experiment [11]: qHTS assay for small molecules that induce genotoxicity in human embryonic kidney cells expressing luciferase-tagged ATAD5 - cell viability (AID 651634; calls by dose curve; note: nearly all actives have a fitted effect of over 25% in size; note: potency is the fitted concentration of half-maximal effect). In outline:
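Fluorescence from CellTiter-Fluor, reporting protease activity within live cells, served as the viability read-out. HEK293T cells carrying luciferase-tagged ATAD5 had been treated with compound for 15.5 hr at 37C.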

The nature of experiment [12]: qHTS assay to test for compound auto fluorescence at 535 nm (green) in HepG2 cells (AID 720675).
Experiment [13] in a line: qHTS assay to identify aromatase inhibitors - cell viability counter screen (AID 743084).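 Note: cells stimulated with testosterone during compound exposure; nearly all actives have a fitted effect of over 55% in size.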 Note: potency is the fitted concentration of half-maximal effect.
Experiment [14] in a line: qHTS assay to identify small molecule antagonists of the farnesoid-X-receptor (FXR) signaling pathway - cell viability counter screen (AID 743221; active = well fitted cell-killing curve with a large enough effect in the repeat runs, not every such curve was filed as active; inconclusive = weak or mixed curves, or effect the other way; inactive = no such curve, though single readings can be large or run the other way; note: nearly all actives have a fitted effect of over 50% in size; note: potency is the fitted concentration of half-maximal effect). In outline:
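Here viability was scored by luminescence after CellTiter-Glo addition to wells already read for beta-lactamase. Prior treatment: compound plus CDCA (50 uM final), 16 h, 37 C, HEK 293T FXR-bla cells.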

The nature of experiment [15]: qHTS assay to identify small molecule agonists of the hypoxia (HIF-1) signaling pathway (AID 1224846; active = well fitted activation curve with a large enough effect in the signal ratio in the repeat runs, not every such curve was filed as active; inconclusive = weak or mixed curves; the % refers to the signal ratio). The gist of the method: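 Cell line: CellSensor HRE-bla ME-180; 2,000 cells/well; 0.5% dialyzed FBS; 5 h preincubation; DMSO compound pin transfer; 17 h, 37C, 5% CO2; CCF4-AM added; bla FRET signal scored for activation.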
The target in experiment [16] is Estrogen receptor (Homo sapiens) (UniProt P03372). The experiment can be described thus: qHTS assay to identify small molecule agonists of the estrogen receptor alpha (ER-alpha) signaling pathway (AID 743075; calls by dose curve;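 note: HEK293 GripTite cells with ER-alpha and UAS-driven beta-lactamase reporter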; note: potency is the fitted concentration of half-maximal effect).
Chain of Estrogen receptor (Homo sapiens) (P03372 whole entry, looked up): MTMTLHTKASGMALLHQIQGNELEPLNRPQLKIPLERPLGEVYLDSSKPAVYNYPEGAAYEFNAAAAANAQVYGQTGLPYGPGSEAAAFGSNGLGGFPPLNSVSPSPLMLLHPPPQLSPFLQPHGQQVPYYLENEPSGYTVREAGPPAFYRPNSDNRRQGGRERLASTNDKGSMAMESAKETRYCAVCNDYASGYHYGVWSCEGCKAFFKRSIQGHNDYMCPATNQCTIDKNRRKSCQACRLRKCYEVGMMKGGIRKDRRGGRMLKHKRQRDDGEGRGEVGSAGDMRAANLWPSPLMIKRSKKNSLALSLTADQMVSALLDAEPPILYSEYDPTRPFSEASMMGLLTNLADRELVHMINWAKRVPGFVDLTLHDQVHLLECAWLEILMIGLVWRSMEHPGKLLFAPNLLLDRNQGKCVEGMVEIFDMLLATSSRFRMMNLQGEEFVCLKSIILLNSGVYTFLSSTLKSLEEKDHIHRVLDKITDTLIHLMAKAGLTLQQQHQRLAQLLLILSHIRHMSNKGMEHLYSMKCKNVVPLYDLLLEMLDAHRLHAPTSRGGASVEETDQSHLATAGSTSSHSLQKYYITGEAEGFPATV
Experiment [17] in a line: qHTS assay to identify small molecule antagonists of the estrogen receptor alpha (ER-alpha) signaling pathway using the BG1 cell line - cell viability counter screen (AID 743081).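 Note: compound given together with 17beta-estradiol as the ER stimulus; series mostly up to about 70 µM; nearly all actives have a fitted effect of over 45% in size.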
The target of experiment [18] is Nuclear receptor ROR-gamma (Homo sapiens) (UniProt P51449). Put plainly: qHTS assay to identify small molecule antagonists of the retinoid-related orphan receptor gamma (ROR-gamma) signaling pathway (AID 1159521; note: nearly all actives have a fitted effect of over 50% in size; note: potency is the fitted concentration of half-maximal effect). The gist of the method:
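Test compounds were applied to Tet-on RORγ CHO cells 2 h ahead of doxycycline hyclate (1 uM final). Luciferase reporter activity was quantified by luminescence after 16 h at 37 C and 5% CO2.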

Experiment [19] in a line: qHTS assay for identifying genotoxic compounds that show differential cytotoxicity against isogenic chicken DT40 cell lines with known DNA damage response pathways - wild type cell line (AID 743012). Note: potency is the fitted concentration of half-maximal effect; nearly all actives have a fitted effect of over 60% in size. The gist of the method:
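Wild type DT40, 300 cells/well, ~0.5 h settle at 37 C/5% CO2; compounds in DMSO added by pintool; 40 h at 37 C/5% CO2; CellTiter-Glo, 30 min RT; luminescence.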

The target in experiment [20] is Androgen receptor (Homo sapiens) (UniProt P10275). The experiment can be described thus: qHTS assay to identify small molecule antagonists of the androgen receptor (AR) signaling pathway using the MDA cell line in the presence of 0.5 nM R1881 (AID 1259243). Note: potency is the fitted concentration of half-maximal effect; nearly all actives have a fitted effect of over 50% in size. In outline:
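Luciferase luminescence is the read-out: compounds are tested for suppressing 0.5 nM R1881-driven MMTV reporter activity in MDA-kb2 cells after 16 hr at 37C.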

Chain of Peroxisome proliferator-activated receptor delta (Homo sapiens) (Q03181 whole entry, looked up): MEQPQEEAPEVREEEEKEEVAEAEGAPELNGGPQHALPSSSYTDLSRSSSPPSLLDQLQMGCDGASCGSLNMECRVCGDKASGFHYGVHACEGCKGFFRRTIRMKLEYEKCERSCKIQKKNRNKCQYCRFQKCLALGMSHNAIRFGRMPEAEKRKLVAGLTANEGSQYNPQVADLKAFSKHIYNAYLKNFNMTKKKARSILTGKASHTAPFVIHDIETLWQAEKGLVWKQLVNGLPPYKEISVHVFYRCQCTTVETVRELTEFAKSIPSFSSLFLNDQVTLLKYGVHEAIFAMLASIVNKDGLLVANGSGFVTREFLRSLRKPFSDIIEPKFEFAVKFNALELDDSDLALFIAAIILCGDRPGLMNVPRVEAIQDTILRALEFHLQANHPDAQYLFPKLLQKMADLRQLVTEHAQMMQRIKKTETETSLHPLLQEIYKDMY
Chain of Androgen receptor (Homo sapiens) (P10275 whole entry, looked up): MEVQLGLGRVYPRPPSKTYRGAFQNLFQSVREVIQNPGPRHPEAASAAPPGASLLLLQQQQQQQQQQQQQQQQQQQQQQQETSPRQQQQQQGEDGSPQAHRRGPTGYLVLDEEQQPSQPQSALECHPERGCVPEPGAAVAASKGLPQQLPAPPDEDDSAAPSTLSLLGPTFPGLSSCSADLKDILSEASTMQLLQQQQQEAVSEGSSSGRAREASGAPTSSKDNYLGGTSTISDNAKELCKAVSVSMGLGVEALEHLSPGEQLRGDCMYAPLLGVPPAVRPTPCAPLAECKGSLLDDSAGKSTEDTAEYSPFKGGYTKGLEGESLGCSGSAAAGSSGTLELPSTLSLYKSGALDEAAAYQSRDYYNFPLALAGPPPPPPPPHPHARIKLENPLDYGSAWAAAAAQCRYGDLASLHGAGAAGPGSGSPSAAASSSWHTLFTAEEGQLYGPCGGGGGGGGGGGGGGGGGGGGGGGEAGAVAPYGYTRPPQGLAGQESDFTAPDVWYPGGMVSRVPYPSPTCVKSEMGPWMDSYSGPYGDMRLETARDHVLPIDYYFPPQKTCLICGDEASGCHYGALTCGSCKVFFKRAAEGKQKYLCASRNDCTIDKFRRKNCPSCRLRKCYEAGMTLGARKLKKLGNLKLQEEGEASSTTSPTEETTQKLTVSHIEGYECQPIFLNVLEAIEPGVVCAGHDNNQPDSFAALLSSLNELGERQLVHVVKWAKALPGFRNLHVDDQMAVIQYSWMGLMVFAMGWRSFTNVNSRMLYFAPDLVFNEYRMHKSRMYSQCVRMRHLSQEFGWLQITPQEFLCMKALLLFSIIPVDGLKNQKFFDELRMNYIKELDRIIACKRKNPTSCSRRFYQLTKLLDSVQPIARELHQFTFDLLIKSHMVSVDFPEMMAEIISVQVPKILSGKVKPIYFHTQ

In the case of `CC1COC(Cn2cncn2)(c2ccc(Oc3ccc(Cl)cc3)cc2Cl)O1` (centres undefined), the Potency in [1] is 61.1 µM (active); in [4], 48.6 µM (active); in experiment [5], 12.2 µM (active); in experiment [7], 49 µM (active); in experiment [8], 49 µM (active); in experiment [9] it was 27.3 µM (active). In addition, the Potency in [10] is 24.3 µM (active). Further, the result in [2] was inactive. Besides, the Potency result in [3] and in experiment [6] was “inactive” each time.
For `O=[N+]([O-])c1c(Cl)c(Cl)cc(Cl)c1Cl`, the Potency entry in [11], in [12], in [3], in experiment [5], in experiment [13] and in experiment [6] was “inactive” throughout. For the same compound, the Potency entry in experiment [7], in [14] and in [10] was “inactive” throughout. The call in experiment [2] and in [15] was inactive.
Consider `COc1cc(OC)c(OC)cc1C=O`, for which the Potency entry in experiment [11], in experiment [12], in experiment [16], in experiment [17], in [14] and in experiment [18] was “inactive” throughout. The Potency result in experiment [9] is “inactive”. Also, the compound was called inactive in experiment [2]. In addition, the Potency in experiment [13] was 59.3 µM (active).
Turning to `O=C(Nc1ccccc1-c1ccc(Cl)cc1)c1cccnc1Cl`, the Potency result in experiment [11], in experiment [12], in experiment [3], in experiment [16], in [17] and in [13] was “inactive” each time. The Potency result in experiment [18] is “inactive”. The Potency in [19] and in experiment [5] was 57.8 µM (active) throughout.
On to `CN1CSC(=S)N(C)C1`, for which the Potency entry in [11], in [1], in experiment [3], in experiment [16] and in experiment [17] was “inactive” each time. In experiment [2], the compound was classed as inactive. In addition, the Potency was 6.08 µM (active) and 5.43 µM (active) in experiment [19]; 30.5 µM (active) in [4]; 3.05 µM (active) and 3.85 µM (active) in experiment [5]; 10.8 µM (active) and 27.2 µM (active) in [13]; 3.87 µM (active) in experiment [7]; 12.3 µM (active) in experiment [14]. Besides, the Potency in experiment [18] is 964 nM (active) and 2.16 µM (active); in experiment [9] it was 24.2 µM (active); in [10], 19.2 µM (active) and 8.61 µM (active).
For the compound `COc1ccc(C(c2ccc(OC)cc2)C(Cl)(Cl)Cl)cc1`, the Potency result in [11], in [12], in [3], in experiment [17] and in experiment [14] was “inactive” in each case. Besides, the compound was classed as inactive in experiment [2]. For the same compound, the Potency in experiment [19] is 19.2 µM (active); in experiment [4], 36.2 µM (active); in experiment [5], 24.2 µM (active); in experiment [16], 19.4 µM [inconclusive] (active); in [18] it was 48.3 µM (active).
Consider `O=S(=O)(C(Cl)(Cl)Cl)C(Cl)(Cl)Cl`, for which the Potency in [20] is 17.2 µM (active). In [10], the Potency entry was “inactive”.
For `ClC(Cl)=C(c1ccc(Cl)cc1)c1ccccc1Cl`, the outcome in [15] was inactive. In addition, the Potency in experiment [20] is 9.69 µM (active); in experiment [9], 6.86 µM (active).
`CC(c1ccccc1)(c1ccc(O)cc1)c1ccc(O)cc1`: in experiment [18], the Potency was 48.6 µM (active).
As for `Cc1cc(C)c(C(=O)P(=O)(c2ccccc2)c2ccccc2)c(C)c1`, the Potency is 61.1 µM (active) in experiment [18] and 54.5 µM (active) in [20].
For `Cc1cc(C(C)(C)c2ccc(O)c(C)c2)ccc1O`, the Potency is 6.53 µM (active) in experiment [1] and 4.62 µM (active) in experiment [20]. Moreover, the call in experiment [2] was inactive. Also, the Potency entry in experiment [3], in experiment [4], in experiment [17], in experiment [6] and in [14] was “inactive” throughout.
With `CO/C=C(/C(=O)OC)c1ccccc1Oc1cc(Oc2ccccc2C#N)ncn1`, the Potency in experiment [11] is 7.31 µM (active); in experiment [1], 2.31 µM (active); in experiment [4] it was 33.6 µM (active); in experiment [5], 0.411 µM (active); in [13] it was 58.1 µM (active); in experiment [18], 0.581 µM (active). The Potency in experiment [20] is 5.81 µM (active). The Potency entry in experiment [12], in experiment [16] and in experiment [6] was “inactive” each time. Also, in experiment [2], the compound was called inactive.
With `O=C(c1ccccc1)C(Cl)Cl`, the Potency was 27.3 µM (active) in experiment [18] and 4.33 µM (active) in experiment [20].
As for `Cc1ccccc1N=O`, the Potency entry in experiment [8] was “inactive”.
On to `C=CC(=O)OCCCCCCCC(C)C`, for which, in [9], the Potency result was “inactive”.
Regarding `Clc1ccccc1-c1ccccc1Cl`, the Potency entry in experiment [11], in experiment [12], in experiment [3], in experiment [4], in experiment [17] and in experiment [6] was “inactive” each time. In addition, the Potency result in experiment [7], in experiment [8], in experiment [14] and in experiment [10] was “inactive” in each case. In addition, the Potency in experiment [1] is 19.6 µM (active).
Take `Brc1ccc(Br)c(Br)c1`: the Potency entry in experiment [6] was “inactive”.
As for `Nc1ccc(Cl)cc1Cl`, the Potency entry in [6] was “inactive”.
On to `C=CC(=O)OCCCC`, for which, in experiment [8], the Potency entry was “inactive”.
On the same count and under the same terms, with `Cc1cccc([N+](=O)[O-])c1C` the entry was “inactive”; with `Fc1c(F)c(F)c(Br)c(F)c1F`, “inactive”.
In the case of `O=P(O)(O)C(Cl)(Cl)P(=O)(O)O`, the Potency entry in experiment [1] and in experiment [5] was “inactive” each time.
